# Measurements as given in PubChem BioAssay AID422 (Emory University Molecular Libraries Screening Center, 2006).
# Several values for one entry are separate records, joined by “and”; a condition that tells them apart may be missing. Identical values can stand only once. The campaign covered roughly 160,000 compounds. About 310 (0.19%) were called active. No stated cut-off is given here; in the data, active means inhibition above about 30%; inactive means the rest. Many of the other results were omitted from the sample, so actives are more common in it than they were. More than one record can exist for a structure, and the calls need not agree.
# Molecular target: 14-3-3 protein gamma (Homo sapiens) (UniProt P61981)
# Assay: 14-3-3 gamma/Raf peptide interaction modulators – biochemical, fluorescence polarization, primary screen (AID 422);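 further: 0% = protein plus tracer without compound and 100% = blank with tracer alone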
# Details: FP, 14-3-3gamma / TMR-pS259-Raf peptide binding; at 40 µM; stronger effect = higher value
# Chain of 14-3-3 protein gamma (Homo sapiens) (P61981 whole entry, looked up): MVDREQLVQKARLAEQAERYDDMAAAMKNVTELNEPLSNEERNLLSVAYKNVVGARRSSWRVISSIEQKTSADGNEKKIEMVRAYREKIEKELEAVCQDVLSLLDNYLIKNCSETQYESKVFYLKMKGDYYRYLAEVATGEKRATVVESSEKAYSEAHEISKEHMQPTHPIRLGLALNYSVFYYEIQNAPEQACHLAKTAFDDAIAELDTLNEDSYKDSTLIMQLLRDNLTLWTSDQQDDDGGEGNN
row,Structure (SMILES),inhibition
1,Cc1cc2c3c(ccc(N)c3n1)C(=O)c1ccccc1-2,127% (active)
2,Clc1ccc2nc(-c3ccsc3)c(NC3CCCCC3)n2c1,1.17% (inactive)
3,O=c1oc2ccc(Cl)cc2cc1-c1cn2cc(Cl)cc(Cl)c2n1,-12.1% (inactive)
4,CN(C)/C=C1/C(=O)Nc2ccccc21,-2.07% (inactive)
5,Cc1cc(OCC(=O)Nc2sc3c(c2C(N)=O)CCCC3)ccc1[N+](=O)[O-],-9.64% (inactive)
6,CC1CC(C)CN(CCCNC(=O)C2c3ccccc3C(=O)N(C)C2c2cccs2)C1 (centres undefined),4.52% (inactive)
7,COC(=O)C1=C(C)N=C2SC(C)C(=O)N2C1c1ccc(C)cc1 (centres undefined),-10.9% (inactive)
8,C(=N\n1cnnc1)/c1cccnc1,-6.33% (inactive)
9,CCOc1ccc(S(=O)(=O)NC2CCCC2)c2cccnc12,-6.1% (inactive)
10,COc1ccc(CCNC(=O)c2cc(Cl)ccc2OC)cc1,-6.62% (inactive)
11,COc1cc(N=Cc2c(O)[nH]c3ccccc23)cc(OC)c1OC,1.7% (inactive)
12,COc1cc(OC)c(C2C(C(=O)O)c3cc(OC)c(OC)cc3C(=O)N2C)cc1OC (centres undefined),4.71% (inactive)
13,CCCCN(CC)C(=O)C1c2cc(OC)c(OC)cc2C(=O)N(C)C1c1ccccc1F (centres undefined),-7.13% (inactive)
14,COc1ccc(CSc2n[nH]c(C)n2)cc1Cl,-0.37% (inactive)
15,Cc1ccc2nc(-c3cc(NC(=O)c4cc(Cl)ccc4[N+](=O)[O-])ccc3Cl)oc2c1,-15.8% (inactive)
16,CC(C)(C)c1ccc(C(=O)NCc2n[nH]c(=S)n2-c2cccc(C(F)(F)F)c2)cc1,4.88% (inactive)
17,Cc1sc(NC(=O)c2cc(=O)c3ccccc3o2)nc1-c1ccccc1,0.55% (inactive)
18,COc1ccc(-c2nc(CS(=O)CC(=O)NCc3cccnc3)c(C)o2)cc1OC (centres undefined),-5.12% (inactive)
19,CCC(C)Nc1ncnc2c1cnn2-c1cccc(C)c1 (centres undefined),2.9% (inactive)
20,CCc1ccc2oc(-c3cc(NC(=O)c4ccc(OC)cc4)ccc3Cl)nc2c1,-44.5% (inactive)

row,Structure (SMILES),inhibition
1,O=C1Nc2ccccc2C1=Nc1ccc(O)cc1,87.3% (active)
2,O=C(NCCCN1CCCC1)c1ccc(N2CCCC2=O)cc1,2.82% (inactive)
3,CC1Cc2nc(SCC(=O)Nc3cccc(C(F)(F)F)c3)n(C)c(=O)c2S1 (centres undefined),-7.37% (inactive)
4,CC(=O)CCC=C(C)CCC=C(C)C,-6.82% (inactive)
5,COc1ccc(NC(=O)c2cc([N+](=O)[O-])ccc2Cl)cc1OC,-12.3% (inactive)
6,CCOC(=O)c1ccc(N2C(=O)C3CCCCC3C2=O)cc1 (centres undefined),-3.67% (inactive)
7,Cc1cc(OCC(=O)Nc2ncc(S(=O)(=O)c3ccc([N+](=O)[O-])cc3)s2)cc(C)c1Cl,-4.64% (inactive)
8,O=C(Nc1ccc(-c2nc3ccc(NC(=O)c4ccc(Br)o4)cc3[nH]2)cc1)c1ccc(Br)o1,-23.6% (inactive)
9,Cc1cc2c(c(=O)[nH]1)C(=O)NC2=O,-1.31% (inactive)
10,COc1ccc(CN2CCN(S(=O)(=O)c3cc(Br)c(Br)s3)CC2)c(OC)c1OC,-1% (inactive)
11,O=C1c2cccc3cccc(c23)C(=O)N1c1cccc(O)c1,-4.23% (inactive)
12,CC(C)CCOC(=O)c1c2c(n3ccccc13)C(=O)c1ccccc1C2=O,34.6% (active)
13,O=C(c1ccco1)N1CCN(c2ccc([N+](=O)[O-])c(NCc3cccnc3)c2)CC1,46.1% (active)
14,O=C(Nc1c2c(nn1-c1ccc(F)cc1)CSC2)c1cccc(F)c1,-4.31% (inactive)
15,CCCCNC(=O)C1c2ccccc2C(=O)N(C)C1c1c[nH]c2ccccc12 (centres undefined),-0.96% (inactive)
16,O=C(Nc1nc(-c2cccs2)cs1)c1ccc(S(=O)(=O)N2CCc3ccccc3C2)cc1,-43.5% (inactive)
17,COc1ccc(C)cc1NC(=O)C1(S(=O)(=O)c2ccc(Cl)cc2)CC1,-7.62% (inactive)
18,O=C(Cn1cnc([N+](=O)[O-])c1)C1CC1,7.38% (inactive)
19,CCC(C(=O)Nc1c2c(nn1-c1ccc([N+](=O)[O-])cc1)CSC2)c1ccccc1 (centres undefined),-13.7% (inactive)
20,CCNc1cc(Nc2ccccc2)c2c3c(onc13)-c1ccccc1C2=O,-69.4% (inactive)

row,Structure (SMILES),inhibition
1,COc1cccc(-c2nn(C)c3sc(C(=O)NCCCOC(C)C)cc23)c1,-12.3% (inactive)
2,CCc1ccccc1NC(=O)c1cc2cc3ccc(OC)cc3nc2o1,17.8% (inactive)
3,CCSCCSc1nc(C)cc(C)n1,-17.9% (inactive)
4,CCOC(=O)C1CCN(S(=O)(=O)c2ccc(I)cc2)CC1,-2.44% (inactive)
5,COc1ccc(-n2ncc3c(N4CCc5ccccc54)ncnc32)cc1,-7.74% (inactive)
6,Cc1ccccc1CN1CCN(CC(=O)NCc2cccs2)C1=O,-7.12% (inactive)
7,O=C1NC(c2ccc(Cl)cc2)C(C(=O)c2ccccc2)C(O)(C(F)(F)F)N1 (centres undefined),9.54% (inactive)
8,O=C1NCCCC1C(=O)NC1CCCCC1 (centres undefined),-10.1% (inactive)
9,Cc1ccccc1CN1CCN(CC(=O)NCc2ccccn2)C1=O,45.7% (active) and 3.37% (inactive)
10,Cc1[nH]c2ccccc2c1C(=O)CSc1nc2ccccc2s1,-9.51% (inactive)
11,CC1=C(C(=O)OCC2CCCO2)C(c2ccccc2Cl)C2=C(CCCC2=O)N1 (centres undefined),-2.91% (inactive)
12,COc1ccc(N=Cc2c(O)[nH]c3ccccc23)cc1OC,-6.05% (inactive)
13,CC1CN(C)C(C)CC1OC(=O)c1ccco1 (centres undefined),34.5% (active)
14,O=C(CCS(=O)(=O)c1nc(-c2cccs2)cc(C(F)(F)F)n1)Nc1cc(Cl)ccc1O,-33.5% (inactive)
15,Cc1ccc(-c2nc3ccccc3c(C(=O)O)c2C)s1,-5.29% (inactive)
16,CCOC(=O)C(NC(=O)c1ccc(OC)cc1)(NC1CCCCC1)C(F)(F)F (centres undefined),-6.18% (inactive)
17,COCCn1c(=S)[nH]c2cc(C(=O)N3CCN(C(=O)c4ccco4)CC3)ccc2c1=O,2.47% (inactive)
18,Cc1ccc(-c2nnc(NCc3ccccc3)c3ccccc23)cc1S(=O)(=O)N1CCOCC1,-13.1% (inactive)
19,O=C(Nc1cccc(-c2nc3ccccc3s2)c1)c1cccnc1Cl,-17.9% (inactive)
